The results in this text go back to ChEMBL document CHEMBL3433997, “St. Jude Leishmania screening dataset” (2016).

Usually inhibition stands for the relative decrease from the control value, in per cent.

Common to all, as to type: functional
Assay [1] deals with Solute carrier family 2, facilitated glucose transporter member 1 (Homo sapiens) (UniProt P11166). Put plainly: ST_JUDE_LEISH: Cytotoxicity at 2uM final concentration against transgenic Leishmania Mexicana promastigotes LmGLUT1 that are glucose transport deficient and complemented with the human glucose transporter GLUT1. Activity is measured by DNA content using SYBR green in vitro.

The target in assay [2] is Hexose transporter 1 (Plasmodium falciparum) (UniProt O97467). The experiment in a line: ST_JUDE_LEISH: Cytotoxicity at 2uM final concentration against transgenic Leishmania Mexicana promastigotes LmPfHT that are glucose transport deficient and complemented with the Plasmodium falciparum hexose transporter. Activity is measured by DNA content using SYBR green in vitro.

Assay [3] addresses Glucose transporter (Leishmania mexicana) (UniProt O61059). The experiment in a line: ST_JUDE_LEISH: Cytotoxicity at 2uM final concentration against transgenic Leishmania Mexicana promastigotes LmGT2 that are glucose transport deficient and complemented with the L. Mexicana glucose transporter 2. Activity is measured by DNA content using SYBR green in vitro.

Solute carrier family 2, facilitated glucose transporter member 1 (Homo sapiens), sequence (P11166 whole entry): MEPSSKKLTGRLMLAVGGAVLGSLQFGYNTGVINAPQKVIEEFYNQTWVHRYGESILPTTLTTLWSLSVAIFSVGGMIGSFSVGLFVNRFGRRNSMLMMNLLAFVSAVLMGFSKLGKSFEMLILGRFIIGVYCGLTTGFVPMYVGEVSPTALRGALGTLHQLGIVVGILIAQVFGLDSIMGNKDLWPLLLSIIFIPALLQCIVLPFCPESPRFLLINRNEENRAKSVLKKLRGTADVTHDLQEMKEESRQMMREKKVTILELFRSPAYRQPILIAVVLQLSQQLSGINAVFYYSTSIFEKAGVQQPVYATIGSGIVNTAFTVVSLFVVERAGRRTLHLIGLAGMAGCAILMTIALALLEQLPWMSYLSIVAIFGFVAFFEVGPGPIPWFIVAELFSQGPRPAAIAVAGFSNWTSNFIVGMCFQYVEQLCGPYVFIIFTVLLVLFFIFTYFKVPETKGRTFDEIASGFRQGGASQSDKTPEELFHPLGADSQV

Take `Cc1cc(CNCC(CCNc2cc(=O)c3ccccc3[nH]2)NCc2cc(Br)cc(Br)c2)oc1C` (stereo not drawn): the figures for the inhibition in assay [1], in assay [2] and in assay [3] were 4.51%, 2.43% and 3.29%, respectively.

Regarding `CCCN(Cc1nnc(-c2ccco2)o1)C(=O)C1CCCN(C(=O)c2ccc(Cl)cc2)C1` (stereo not drawn), the results for the inhibition in assay [1], in assay [2] and in assay [3] were 1.85%, 0.73% and -0.96%, respectively.

As to `COc1ccc(OC)c(-c2ccc(O)c(CNCC(C)c3ccccc3)c2)c1` (stereo not drawn), the inhibition is -0.66% in assay [1], -0.62% in assay [2] and -1.24% in assay [3].

Regarding `O=C(Nc1ccc(I)cc1)N1CCc2sccc2C1CN1CCCCC1` (stereo not drawn), the inhibition in assay [1] amounted to 12.2%; in assay [2], 9.79%; in assay [3], 10.5%.

As to `O=S(=O)(Nc1cc2c(cc1OCc1ccccc1)CCN(C1CCC1)CC2)c1ccc(-c2ccc(Cl)cc2)cc1`, the inhibition in assay [1] was 1.72%; in assay [2] it was 2.61%; in assay [3], -1.11%.

As to `Cc1cc(NC(=O)NCCN2CCC(NC(=O)c3ccc(F)cc3)CC2)c2ccccc2n1`, the inhibition in assay [1] was -0.27%; in assay [2], -0.3%; in assay [3], -3.5%.

In the case of `CCc1ccc(Cc2cnc3nc(N)nc(N)c3c2C)cc1`, the results for the inhibition in assay [1], in assay [2] and in assay [3] were 8.4%, 13.2% and 8.26%, respectively.

Turning to `CC1CN(c2ccnc3ccc(Sc4ccc(Oc5ccccc5)cc4)cc23)CC(C)N1` (stereo not drawn), the results for the inhibition in assay [1], in assay [2] and in assay [3] were 0.07%, 2.41% and -0.77%, respectively.

Turning to `c1csc(-c2nc(N3CCCC3)ncc2-c2ccsc2)n1`, the inhibition in assay [1] is 0.85%; in assay [2], -0.18%; in assay [3] it was 1.26%.

As to `CCCN(CCCCCCNCCc1ccc(Cl)cc1)CCc1ccc(O)c(O)c1`, the inhibition is -4.9% in assay [1], -1.72% in assay [2] and -4.57% in assay [3].

For the compound `Cc1cc(N[C@@H](CC(C)C)C(=O)NCCc2ccccc2)nc(NCCc2ccc(F)cc2)n1`, the inhibition in assay [1] is -0.03%; in assay [2] it was 0.66%; in assay [3], -1.31%.

For `COc1cc(Cl)c(C)cc1N(Cc1ccccc1-c1ccccc1)S(=O)(=O)c1ccc(C(F)(F)F)cc1`, the inhibition in assay [1] stood at 1.01%; in assay [2], 0.29%; in assay [3], 0.43%.

For the compound `O=C1Nc2cccc3c2C1(CCCCN1CCC(c2c(-c4ccccc4)[nH]c4ccccc24)CC1)CCC3` (stereo not drawn), the inhibition is 3.04% in assay [1], 2.74% in assay [2] and -0.14% in assay [3].

Take `O=C(Nc1ccc(F)c(F)c1)c1ccc(CN2CCCN(Cc3cccc(F)c3)CC2)cc1`: the inhibition is 0.07% in assay [1], -0.34% in assay [2] and 1.29% in assay [3].

Regarding `COc1ccc2nccc([C@@H](O)CN3CCC(NCc4nc5c(C#N)cccc5[nH]4)CC3)c2c1`, the inhibition was 3.6% in assay [1], 3.33% in assay [2] and 3.84% in assay [3].

On to `O=C(NCCCCN1CCC(O)(c2ccc3c(c2)OCO3)CC1)c1ccc(NC(=O)c2ccc(Cl)cc2)cc1`, for which the inhibition in assay [1] is -1.5%; in assay [2] it was 1.45%; in assay [3], -1.6%.

As to `Cc1[nH]c2ccccc2c1C(=O)C(C)Sc1nnc(-c2ccccc2F)o1` (stereo not drawn), the values for the inhibition in assay [1], in assay [2] and in assay [3] were 2.5%, 1.95% and 3.81%, respectively.

As for `CCN1CCC(N(Cc2ccc(-c3ccc(C(F)(F)F)cc3)cc2)C(=O)Cn2nc(C)c(=O)cc2SCc2ccc(F)cc2)CC1`, the inhibition turned out to be 0.5% in assay [1], 0.04% in assay [2] and 0.46% in assay [3].

Take `Cc1cccc2nc(-c3ccc(-c4ccc(CN5CCC(CO)CC5)cc4)s3)[nH]c12`: the results for the inhibition in assay [1], in assay [2] and in assay [3] were 3.72%, 2.43% and 0.87%, respectively.

Turning to `Cc1ccn2cc(-c3ccc(NC(=O)c4ccc(Br)o4)cc3)nc2c1`, the inhibition was found to be 1.17% in assay [1], 2.74% in assay [2] and 0.61% in assay [3].

With `COc1ccccc1C1CCN(C2CCC(NC(=O)/C=C/c3cccc(Cl)c3F)CC2)CC1` (stereo not drawn), the inhibition in assay [1] worked out at 10.5%; in assay [2] it was 1.32%; in assay [3] it was 3.14%.

Consider `COc1cccc2cc(C(=O)N[C@@H](CC(C)C)C(=O)N[C@H](/C=N/N(C)C(=O)OC(C)(C)C)CC(=O)OC(C)(C)C)oc12`, for which the inhibition in assay [1] came out at 2.84%; in assay [2], 3.79%; in assay [3] it was 3.79%.

Take `COc1ccc2nc3cc(Cl)ccc3c(Nc3ccc(Sc4ccc(Nc5c6ccc(Cl)cc6nc6ccc(OC)cc56)cc4)cc3)c2c1`: the inhibition in assay [1] stood at 3.47%; in assay [2], 4.48%; in assay [3], 3.6%.

On to `Cc1ccc(C(=O)N2CCc3cc4nccc(N5CCN6CCC[C@H]6C5)c4cc32)cc1`, for which the inhibition in assay [1] turned out to be 1.81%; in assay [2], 0.6%; in assay [3], 1.55%.

For the compound `Cc1ccc(NC(=O)c2cccc(N3CCN(c4ccncc4)CC3)c2)cc1F`, the inhibition in assay [1] amounted to 10.8%; in assay [2], 9.25%; in assay [3], 15.6%.

Consider `COc1cc(Nc2nccc(N3CCC(NC(=O)Nc4cccc(C(C)=O)c4)C3)n2)cc(OC)c1OC` (stereo not drawn), for which the inhibition in assay [1] was determined as 2.52%; in assay [2], 2.96%; in assay [3] it was 3.92%.

For the compound `O=C(NC1CCN(Cc2cccc(C(F)(F)F)c2)CC1)c1ccc(-c2cccc(C(F)(F)F)c2)s1`, the inhibition came out at 6.34% in assay [1], 3.03% in assay [2] and 6.14% in assay [3].

For the compound `O=C(c1cc(-c2ccco2)n[nH]1)N1CCN(S(=O)(=O)c2ccc(Cl)cc2)CC1`, the inhibition is -0.38% in assay [1], -0.62% in assay [2] and -1.09% in assay [3].

Consider `CC(=O)Oc1ccc(C(=O)Oc2ccccc2C#CC#N)cc1OC(C)=O`, for which the inhibition in assay [1] was -2.02%; in assay [2], 0.93%; in assay [3], -1.3%.

Take `CN1CCC(NCc2ccc(-c3ccc(C(F)(F)F)cc3)cc2)CC1`: the figures for the inhibition in assay [1], in assay [2] and in assay [3] were -0.71%, -0.76% and 0.62%, respectively.

Take `Brc1ccc(C=NNc2nc3ccccc3[nH]2)cc1`: the inhibition in assay [1] amounted to 6.61%; in assay [2] it was 4.26%; in assay [3] it was 2.59%.
